Among the data in paper PMC12723454 are apparent Kd values, retold here.

Only a sample is shown. How many sequences the whole screen found active is unknown.

Broadly, the apparent Kd is the concentration giving half-maximal binding under the conditions of the assay.

To fix the notation:
B1: HHH_b1_08438_000000177_dldesign_0_cycle1_af2pred_0001 (protein)
chain: GGSGGSAEEEVEKLIEEAKNNPDKEKAEELLSRALKLADAAGNVDLRSKTMNALFDVLGGSGGSG
B2: HHH_b1_01197_000000280_dldesign_0_cycle1_af2pred_0001 (protein)
chain: GGSGGSGKSSEIDKLLNEVLKLGKEEEYLKIMSLKMDYLETGDEEIFKEAKELAKKVIGGSGGSG
B3: HHH_b2_07220_000000120_dldesign_0_cycle1_af2pred_0001 (protein)
chain: SGGSEESKKLVEETIKKAKKLVEEGNPLEAKILLRKTLLDLSELGDDEGFSKLSKFLDEIEGGSG
B4: HHH_b1_00135_000000286_dldesign_0_cycle1_af2pred_0001 (protein)
chain: SGGSLAVETAKEYLEMVKSYAEEGDKEEAQFFADIIKLLAESENNPELKKIYEEAKKIVEEGGSG
B5: HHH_b1_08653_000000138_dldesign_0_cycle1_af2pred_0001 (protein)
chain: GSGGSGASLAAEDILRAMRQFARAGKPEAVRDLAKKGIKIMTEAGRPDEAKRIEEELARLGGSGG
B6: HHH_b1_02099_000000008_dldesign_0_cycle1_af2pred_0001 (protein)
chain: SGGSMEELDECARLLNELAHAIEEGNKEKFEELYKKARELIEKLGDEALLKALDELEEAFYGGSG
B7: ac710d00df0a15e663fb636f306744b3_0001_1_000000013_dldesign_0_cycle1_af2pred_0001 (protein)
chain: GIRERAREMAKKHGVSDEELQPVIDLVEKMRAEGKSIEEIARELGEKLAETGNKAYACVLEALAE

In this assay the target is Flpp3. Briefly: yeast display titration.
B1: the apparent Kd was > 11.6 µM (inactive).
With B2 the figure was > 5.39 µM (inactive); with B3, > 4.46 µM (inactive); with B4, > 7.9 µM (inactive).
B5: the apparent Kd was > 134 µM (inactive).
Regarding B6, the apparent Kd was > 0.105 µM (inactive).
With B7, the apparent Kd is > 0.105 µM (inactive).
